Laboratory results as given in PubChem BioAssay.
Unmarked numbers belong to inactive results. The source made the active and inactive calls.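 Rule for the calls, unless noted: active = mean inhibition above 46.5%, the solvent-only control mean plus 3 SD; inactive = the rest.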

What was measured:
[1] = test system: transactivating tegument protein VP16 (Human herpesvirus 1); test: VP16 transactivation reporter inhibitors, counter-screen for SRC2 inhibitor project, cell-based, luminescence, single concentration (AID 652007; in the data active = inhibition above about 36%); settings: cell-based VP16 transactivation luciferase reporter, at 8.9 µM, stronger effect = higher value
[2] = target: Nuclear receptor coactivator 2 (Homo sapiens) (UniProt Q15596); test: SRC2 coactivator transcriptional activity inhibitors, confirmation, cell-based, luminescence, HEK293, triplicate (AID 652008); settings: HEK293 GAL4-SRC2 luciferase reporter, at 8.9 µM, stronger effect = higher value;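 note: 0% = DMSO-treated cells and 100% = Gossypol at 36 µM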
Chain of Nuclear receptor coactivator 2 (Homo sapiens) (Q15596 whole entry, looked up, the tested form may be a part): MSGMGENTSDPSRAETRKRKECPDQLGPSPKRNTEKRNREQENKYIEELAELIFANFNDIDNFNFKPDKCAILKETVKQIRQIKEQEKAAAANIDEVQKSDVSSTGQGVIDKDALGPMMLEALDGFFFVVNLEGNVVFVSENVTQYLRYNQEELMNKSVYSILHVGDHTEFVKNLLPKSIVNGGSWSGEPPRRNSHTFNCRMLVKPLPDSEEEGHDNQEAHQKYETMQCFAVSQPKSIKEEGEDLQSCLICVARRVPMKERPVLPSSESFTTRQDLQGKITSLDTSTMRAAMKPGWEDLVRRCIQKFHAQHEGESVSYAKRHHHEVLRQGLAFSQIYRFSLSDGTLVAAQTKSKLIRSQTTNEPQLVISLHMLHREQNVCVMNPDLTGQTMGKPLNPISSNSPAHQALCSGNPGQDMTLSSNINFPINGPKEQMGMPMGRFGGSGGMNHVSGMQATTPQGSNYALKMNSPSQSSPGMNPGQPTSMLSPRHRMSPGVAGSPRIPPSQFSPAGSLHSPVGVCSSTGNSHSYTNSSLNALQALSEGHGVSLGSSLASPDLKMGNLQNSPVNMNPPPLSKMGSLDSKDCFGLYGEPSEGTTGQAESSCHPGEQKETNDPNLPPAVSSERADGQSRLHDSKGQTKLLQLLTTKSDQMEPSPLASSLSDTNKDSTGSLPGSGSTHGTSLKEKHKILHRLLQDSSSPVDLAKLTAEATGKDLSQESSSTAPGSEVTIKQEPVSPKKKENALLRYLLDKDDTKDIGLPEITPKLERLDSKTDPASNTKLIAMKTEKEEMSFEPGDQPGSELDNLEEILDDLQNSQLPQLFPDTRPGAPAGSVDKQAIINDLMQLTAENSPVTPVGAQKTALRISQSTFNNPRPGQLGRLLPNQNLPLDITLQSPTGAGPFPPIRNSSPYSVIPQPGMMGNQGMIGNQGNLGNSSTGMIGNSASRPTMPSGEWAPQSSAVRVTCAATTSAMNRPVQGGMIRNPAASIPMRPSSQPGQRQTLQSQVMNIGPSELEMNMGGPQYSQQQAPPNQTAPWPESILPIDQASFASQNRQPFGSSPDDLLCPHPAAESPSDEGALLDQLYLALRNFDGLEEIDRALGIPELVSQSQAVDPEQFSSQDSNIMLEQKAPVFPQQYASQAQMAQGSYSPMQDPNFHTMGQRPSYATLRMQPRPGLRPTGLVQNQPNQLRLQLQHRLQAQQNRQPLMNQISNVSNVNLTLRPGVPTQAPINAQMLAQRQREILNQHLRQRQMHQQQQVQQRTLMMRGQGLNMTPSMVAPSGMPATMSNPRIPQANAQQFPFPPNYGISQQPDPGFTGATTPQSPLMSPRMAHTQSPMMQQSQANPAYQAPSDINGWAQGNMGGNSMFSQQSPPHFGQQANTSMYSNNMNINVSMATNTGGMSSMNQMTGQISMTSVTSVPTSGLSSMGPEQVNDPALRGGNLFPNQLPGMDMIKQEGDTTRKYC

Structure (SMILES) | inhibition [1] | inhibition [2]
CC(=O)C1C(=O)c2c(cccc2[N+](=O)[O-])C1=Nc1cccc(Cl)c1 (centres undefined) | -60.3% | -35.9%
O=C(CCCN1C(=O)/C(=C/c2ccccc2Cl)SC1=S)NNC(=O)c1cccnc1 | 34.3% | 29.9%
c1c2c(cc3sc(N4CCCCC4)nc13)OCCO2 | -48.9% | 7.6%
Cc1ccc(NC(=O)C2CCC(C(C)(C)C)CC2)cc1S(=O)(=O)N1CCOCC1 (centres undefined) | 3.84% | 12.3%
Cc1cccc(C)c1NC(=O)C[n+]1cc(-c2ccccc2)n2c1CCC2 | -22.3% | -2.7%
COc1ccc(O)c(C(=O)c2cnn(S(=O)(=O)c3ccc(C)cc3)c2)c1 | -7.7% | 7.12%
C=CCNC(=S)NCc1ccccc1 | -11.1% | -24.7%
CC(=O)c1ccc(OC2(C)CCN(Cc3ccc(OC(F)(F)F)cc3)C2)cc1 (centres undefined) | -12.4% | -13.5%
COc1ccc(OCCNC(=O)c2ccc3nc(C)c(N(C)C(=O)CCc4ccccc4)n3c2)cc1 | -12.5% | 2.8%
C[n+]1cc2c3c(ccc2c2ccc4cc5c(cc4c21)OCO5)OCO3 | 96% (active) | 98.7% (active)
N#Cc1c(NC(=O)CCCC(=O)O)sc2c1CCCCC2 | -8.88% | 44%
c1ccc(CCNc2ncnc3scc(C4COc5ccccc5O4)c23)cc1 (centres undefined) | -8.4% | -10.3%
